Source: PubChem BioAssay (National Center for Advancing Translational Sciences (NCATS))
Most compounds without a hit are left out; they make up all but 2.3% or so of the library.
FUS suppressor: suppressors of FUS proteinopathy in yeast | S. cerevisiae FUS-expressing, growth rescue, OD600, 24 h | Potency, µM (doses to about 76.6 µM), hits mostly activators | 390,000 tested, 0.24% active | AID 1347120; further: nearly all actives have a fitted effect of over 55% in size
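Toxicity suppression screen in FUS-yeast. Cells induced with 2% galactose, starting OD 0.005, treated 24hr at 30C with compounds at multiple final concentrations; growth by OD600.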
Giardia killer: kills Giardia lamblia; Giardia lamblia trophozoite viability; activity change, % at 7.66 µM, hits read low; 340,000 tested, 0.15% active; in the data active means activity change below about -80%; inconclusive means between about -30% and that limit;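 further: parasites exposed to compound for two days anaerobically before the ATP read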
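Killing of trophozoites was scored by loss of ATP luminescence after a 48 hrs anaerobic exposure to compounds at 37 deg C, using 100 cells per well.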
TRPV1 ag: human TRPV1 agonism; TRPV1-expressing cells, Fluo-8 calcium influx, agonist mode; activation, % at 8.33 µM; 320,000 tested, 0.19% active; AID 540275; in the data active means activation above about 80%; inconclusive means between about 30% and that limit
Target sequence (Q8NER1 whole entry, looked up): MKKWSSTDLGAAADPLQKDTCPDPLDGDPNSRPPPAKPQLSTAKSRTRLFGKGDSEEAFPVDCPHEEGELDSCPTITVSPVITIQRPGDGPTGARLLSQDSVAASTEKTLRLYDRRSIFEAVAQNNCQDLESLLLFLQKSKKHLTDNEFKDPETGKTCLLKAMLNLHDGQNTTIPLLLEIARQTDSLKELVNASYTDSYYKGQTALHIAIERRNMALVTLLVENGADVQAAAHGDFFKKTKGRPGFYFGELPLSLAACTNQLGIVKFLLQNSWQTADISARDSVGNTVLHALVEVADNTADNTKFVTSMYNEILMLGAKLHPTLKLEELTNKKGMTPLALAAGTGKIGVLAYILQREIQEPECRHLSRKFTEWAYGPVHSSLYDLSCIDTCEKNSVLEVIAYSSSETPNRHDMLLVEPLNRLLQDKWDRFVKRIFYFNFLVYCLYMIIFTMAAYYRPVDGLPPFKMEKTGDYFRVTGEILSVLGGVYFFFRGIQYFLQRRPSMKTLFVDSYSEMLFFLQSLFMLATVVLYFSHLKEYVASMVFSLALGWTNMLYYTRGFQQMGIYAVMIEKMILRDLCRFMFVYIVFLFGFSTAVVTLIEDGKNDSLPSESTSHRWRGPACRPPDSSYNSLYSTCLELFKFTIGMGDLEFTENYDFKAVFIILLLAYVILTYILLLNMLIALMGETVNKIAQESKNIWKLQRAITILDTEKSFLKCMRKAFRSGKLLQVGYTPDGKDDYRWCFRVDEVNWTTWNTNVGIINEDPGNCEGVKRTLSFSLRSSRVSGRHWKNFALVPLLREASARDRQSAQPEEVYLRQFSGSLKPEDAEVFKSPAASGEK
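Fluo-8 calcium influx in TRPV1-expressing cells, kinetic read (ex 480/em 520 nm). Compound added and read 3 min for agonist activity, followed by capsaicin at EC20 final and 2 min further read for enhancement.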
ELG1 DNA repair: blocks ELG1-dependent DNA repair in HEK293T cells; Potency, µM (doses to about 46.1 µM), most hits filed as inhibitors; HEK293T ELG1-luciferase reporter, luminescence, 16 h; DNA damage induced by 5-fluorouridine; AID 504467; 330,000 tested, 2.3% active; further: nearly all actives have a fitted effect of over 55% in size
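HEK293T cells expressing luciferase-tagged ELG1 (2,000/well) received 5-Fluorouridine plus compound or DMSO for 16 hr at 37 °C. Luciferase was read by ONE-Glo luminescence after 30 min at room temperature.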
TRPV1 potentiator: human TRPV1 potentiation; TRPV1-expressing cells, Fluo-8 calcium influx, capsaicin EC20 potentiation; potentiation, % at 8.33 µM; 320,000 tested, 0.02% active; AID 540277; in the data active means potentiation above about 80%; inconclusive means between about 30% and that limit
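Cells expressing TRPV1 were dye-loaded with Fluo-8 and read kinetically: 10 s baseline, 3 min after compound (agonist portion), then 2 min after EC20 capsaicin (allosteric enhancer portion). Calcium-bound dye fluorescence at 480/520 nm.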
Numbers stand for hits; i = inactive; ? = inconclusive; nt = not tested or not shown. Unless noted, the call rests on the fitted dose curve; in most records, active means well fitted curve in the direction sought with a large enough effect; inconclusive means small, poorly fitted or top-dose-only effect, or another doubt; inactive means no such curve, though single readings can be large; an effect the other way counts as inactive or inconclusive.

SMILES | FUS suppressor | Giardia killer | TRPV1 ag | ELG1 DNA repair | TRPV1 potentiator
O=C(Nc1ccc(F)cc1)OC1CC2CC1[C@H]1CCCCN1[C@H]2Cc1ccccc1 (stereo partly drawn) | i | nt | nt | nt | nt
CCOC(=O)C1CCN(S(=O)(=O)c2cccc(-c3cn4cccnc4n3)c2)CC1 | i | i | i | 13µM | i
COCCN1C[C@@H](CO)O[C@@H](n2cnc3c(NCCO)ncnc32)C1 | i | nt | nt | nt | nt
O=c1[nH]c(C2CCN(S(=O)(=O)c3ccc(S(=O)(=O)NC4CC4)cc3)CC2)nc2c1nnn2Cc1ccccc1 | i | i | i | 18µM | i
CCc1nc(Nc2cccc(OC)c2)c2oc3ccccc3c2n1 | i | i | 81 | ? | i
COc1ccccc1CC(=O)Nc1cc(OC)c(NC(=O)c2ccccc2)cc1OC | i | i | i | 16µM | i
Cc1cc(O)c(Sc2ncn[nH]2)cc1NS(=O)(=O)c1ccc(Cl)cc1 | nt | i | i | i | i
CCCCn1nc(NC(=O)COC)c2cc3ccc(C)cc3nc21 | i | i | 89 | i | i
COc1ccc(CNC(=O)c2cnc(N3CCOCC3)c3ccccc23)cc1 | i | nt | nt | nt | nt
O=C(NCc1ccc(Cl)cc1)C1CCCN(c2ncnc3c2nc2n3CCCCC2)C1 (stereo not drawn) | i | i | ? | 14.6µM | i
Cc1nc(N2CCN(c3ccccn3)CC2)c2c(C)c(C(=O)N3CCN(c4cccc(Cl)c4)CC3)sc2n1 | i | i | i | 11.6µM | ?
COc1cc(/C=C/C(=O)OCC(=O)Nc2cc(S(=O)(=O)N3CCCCC3)ccc2C)ccc1O | 25.1µM | i | ? | ? | i
COCCN1CCN(Cc2nc(Cc3ccc(OC)c(OC)c3)no2)CC1 | i | i | i | i | i
COc1cccc(S(=O)(=O)Nc2ccc(C(=O)N3CCN(C(=O)c4ccco4)CC3)cc2)c1 | i | i | i | 18µM | i
CCCCCCCC(=O)N/N=C/c1ccc([N+](=O)[O-])o1 | i | -88 | ? | i | i
CCCOc1ccc(C(=O)N2CCC(Oc3cccnc3)CC2)cc1 | i | nt | nt | nt | nt
CC(=O)Nc1nc2ccccc2n1Cc1ccc(Cl)cc1 | i | i | i | 13µM | i
O=C(Cn1cnc2c(cnn2-c2ccccc2)c1=O)Nc1cc(S(=O)(=O)N2CCOCC2)ccc1Cl | ? | i | i | 23µM | i
CC(=O)Nc1nc(C)c(-c2csc(Nc3ccc(O)cc3)n2)s1 | ? | i | i | ? | i
CCOc1ccc(CNC(=O)C2CCCN(c3nn4cc(-c5ccc(OC)cc5)nc4s3)C2)cc1 (stereo not drawn) | i | nt | nt | nt | nt
CCOC(=O)c1cc(-c2ccc(OC)cc2)nc2c1c(C)nn2CCC#N | ? | i | i | 3.7µM | i
COc1ccc(-c2nc(-c3ccccn3)no2)cc1 | i | -81 | i | ? | i
O=C(O)c1ccccc1NCc1cccnc1 | i | ? | nt | nt | nt
c1ccc2c(c1)CCN(c1ncnc3c1[nH]c1ccccc13)C2 | i | i | ? | 9.2µM | i
CC(=O)/C(N=Nc1nc2c([nH]1)c(=O)n(C)c(=O)n2C)=C(\C)O | 2.2µM | i | i | ? | i
SMILES | FUS suppressor | Giardia killer | TRPV1 ag | ELG1 DNA repair | TRPV1 potentiator
Cc1ccc2c(=O)cc(CSc3ccccc3)[nH]c2c1C | i | nt | nt | nt | nt
Cc1c(C(=O)O)oc2ccc(S(=O)(=O)N3CC(C)CC(C)C3)cc12 (stereo not drawn) | i | i | i | i | i
Cc1ccc(NC(=O)C(C)OC(=O)c2ccc(NC(=O)CC#N)cc2)cc1S(=O)(=O)N1CCOCC1 (stereo not drawn) | 14.1µM | i | i | i | ?
C/C(N)=C(/C#N)C(=O)CSc1nc2ccccc2c(=O)n1-c1ccc(C)cc1 | nt | nt | i | 7.31µM | i
Cc1ccccc1C(=O)Nc1ccc2c(C#N)c3nc4ccccc4nc3n2c1 | nt | i | i | 18.4µM | i
CN(C)S(=O)(=O)Oc1ccc(C(=O)Nc2cccc(Cl)c2)cc1 | i | i | ? | ? | i
c1ccc(CN2CCN(c3nc(-c4ccccn4)nc4ccccc34)CC2)cc1 | i | i | i | 8.2µM | i
CSc1ccc(C(O)c2ncc(-c3ccccc3F)[nH]2)cc1 (stereo not drawn) | i | nt | nt | nt | nt
CCC(C(=O)NC1CCCC1)N(Cc1cccs1)C(=O)Cn1nnc(-c2ccc(OC)c(OC)c2)n1 (stereo not drawn) | i | i | i | 18µM | i
Cc1ccc(S(=O)(=O)N2CCOCC2)cc1C(=O)OCC(=O)N1CCCCC1 | nt | i | nt | i | nt
CCOc1cc(C(=O)Nc2ccc3c4c(cccc24)C(=O)N3CC)cc(OCC)c1OCC | i | i | i | 21µM | i
COc1ccc(S(=O)(=O)N2CN(Cc3ccco3)c3nc4ccccc4nc32)cc1 | 5.62µM | i | i | i | i
COCCn1c(C)cc(O)c(C(c2ccc(F)cc2)N2CCN(c3ccccc3)CC2)c1=O (stereo not drawn) | i | nt | nt | nt | nt
O=C1C(Cl)=C(NCc2cccnc2)C(=O)c2ccccc21 | i | i | i | 21µM | ?
O=C1CN(C(=O)c2ccccc2)C(c2ccccc2)c2cc(F)ccc2N1 (stereo not drawn) | i | i | i | i | i
COc1cccc(N2CCN(c3ncnc4c3[nH]c3ccccc34)CC2C)c1 (stereo not drawn) | nt | nt | i | 4.6µM | i
CCn1c(SCC(=O)Nc2cccc(C)c2)nc2nc3c(cc2c1=O)COC(C)(C)C3 | i | i | i | 18.3µM | i
CCC(=O)Nc1nc(C)c(-c2csc(Nc3cccc(C(=O)O)c3)n2)s1 | i | i | i | i | i
O=C(C[C@@H]1C/C=C\CC[C@H](Cc2ccc(F)cc2)C(=O)OC[C@@H]2CCCN2C1=O)N[C@H](CO)Cc1ccccc1 | ? | i | nt | 20.6µM | nt
CCCSC(=S)c1c(C)[nH]n(-c2ccccc2)c1=O | i | i | i | 13µM | i
CC(CC(=O)Nc1ccc(Cl)c(S(=O)(=O)N2CCOCC2)c1)c1ccccc1 (stereo not drawn) | i | i | ? | 8.2µM | i
Cc1ccc(-c2c[n+](Cc3ccc(Cl)c(Cl)c3)c3n2CCC3)cc1 | nt | i | i | 21µM | i
COc1ccc(-n2nc(C(=O)NCC(=O)N3CCN(c4ccccc4OC)CC3)c3ccccc3c2=O)cc1OC | ? | i | i | 16.4µM | i
COc1ccc2nc(NC(=O)C3CCCN(S(=O)(=O)c4cccs4)C3)sc2c1 (stereo not drawn) | i | i | i | ? | i
CN1CCN(C(=O)c2ccc(-c3ccc(F)c(F)c3)c3ccoc23)CC1 | i | nt | nt | nt | nt
COc1ccccc1CNC(=O)c1cnn2c(C(F)F)cc(C)nc12 | i | i | i | 23.1µM | i
CCc1nc(Nc2ccccc2)c2oc3ccccc3c2n1 | i | i | 84 | ? | i
CCOC(=O)N1C(COCc2ccccc2)C=CCS1(=O)=O (stereo not drawn) | nt | i | nt | nt | nt
O=C(N/N=C/c1cccnc1)c1cc(-c2ccccc2)nc2ccccc12 | i | i | i | ? | i
